Measured values as given in PubChem BioAssay.
Measured potencies and affinities stand elsewhere. Inconclusive results are not listed. Calls of active or inactive are those of the source. Unless noted, the rule behind the calls is not given here.

Key:
[1] = RMG-1 ovarian cancer cell viability loss – cherry-pick, dose response (AID 687029;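 active = signal drop whose fitted half-maximal concentration is at most twice the top valid dose, in every test run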;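 note: cells exposed to compound for 96 hours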); details: RMG-1 viability, CellTiterGlo ATP luminescence, 96 h; series mostly up to 35 µM
[2] = IOSE-T80 viability loss, PAX8-independent line – cell-based, cherry-pick, selectivity assay for PAX8 inhibitor project, dose response (AID 687032;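 active = fitted half-maximal concentration for viability loss no higher than twice the top valid dose, in every repeat run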;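 note: cells exposed to compound for 96 h before reading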); details: CellTiterGlo ATP luminescence, 96 h; series mostly up to 35 µM
[3] = CMV-driven luciferase expression suppression in HEK293 – cell-based, luminescence, dry powder, counter-screen for Pax8 inhibitor project, dose response (AID 743020;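 active = signal-lowering compounds whose fitted half-maximal concentration is at or below twice the top tested dose in every run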;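 note: HEK293 cells stably expressing the CMV luciferase reporter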); details: HEK293 CMV-luciferase reporter, SteadyGlo luminescence, 24 h; series mostly up to 35 µM
[4] = general cell-killing toxicity readout – plate reader, dry powder samples, cytotoxicity control for PAX8 inhibitor project, dose response (AID 743021); details: cell line, non-specific cytotoxicity counter-screen; series mostly up to 35 µM
[5] = IGROV1 cell killing – plate reader, dry powder samples, PAX8 inhibitor project, dose response (AID 743043); details: IGROV1 ovarian cancer cell cytotoxicity; series mostly up to 35 µM;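 note: more negative means fewer viable cells or more cytotoxicity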
[6] = toxicity toward immortalized ovarian surface epithelium – cell-based, plate reader, dry powder samples, cytotoxicity control for PAX8 inhibitor project, dose response (AID 743045); details: IOSE-T80 ovarian epithelial cells; series mostly up to 35 µM;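 note: more negative values mean more cell killing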
[7] = A2780 cell killing – plate reader, dry powder samples, cytotoxicity control, dose response (AID 743046); details: A2780 ovarian cancer cytotoxicity; series mostly up to 35 µM
[8] = OVCAR8 cell viability loss – plate reader, dry powder samples, PAX8 project, dose response (AID 743197); details: series mostly up to 35 µM

Measured: outcome

COCC(=O)N1CCCCN2[C@H](C1)[C@@H](c1ccc(-c3ccc(C)cc3)cc1)[C@@H]2CO
inactive: [1] | [2] | [3] | [4] | [5] | [6] | [7] | [8]

C[C@@H]1CN([C@H](C)CO)C(=O)c2cc(NC(=O)c3ccccc3)ccc2O[C@@H](C)CCCCO[C@@H]1CN(C)Cc1ccc(C(F)(F)F)cc1
inactive: [1] | [2] | [3] | [4] | [5] | [6] | [7]

C[C@@H]1CN([C@H](C)CO)C(=O)c2cc(NC(=O)Nc3ccccc3)ccc2O[C@@H](C)CCCCO[C@@H]1CN(C)CC1CCCCC1
inactive: [1] | [2] | [3] | [4] | [5] | [6] | [7]

C[C@@H]1CN([C@H](C)CO)S(=O)(=O)c2ccc(C#Cc3ccc(F)cc3)cc2O[C@H]1CN(C)C(=O)NC1CCCCC1
inactive: [1] | [2] | [3] | [4] | [5] | [6] | [7] | [8]

Cc1ccc(S(=O)(=O)Nc2ccc3c(c2)C(=O)N([C@H](C)CO)C[C@@H](C)[C@H](CN(C)Cc2ccc(Cl)c(Cl)c2)OCCCC[C@H](C)O3)cc1
inactive: [1] | [2] | [3] | [4] | [5] | [6] | [7]

C[C@@H]1CN([C@H](C)CO)C(=O)c2cc(NS(=O)(=O)c3ccccc3)ccc2O[C@@H](C)CCCCO[C@@H]1CN(C)CC1CCCCC1
inactive: [1] | [2] | [3] | [4] | [5] | [6] | [7]

C[C@@H]1CN([C@H](C)CO)C(=O)c2cccc(NC(=O)Nc3cccc4ccccc34)c2O[C@@H]1CN(C)S(=O)(=O)c1ccc(Cl)cc1
inactive: [1] | [2] | [3] | [4] | [5] | [6] | [7]

Cc1noc(C)c1S(=O)(=O)Nc1ccc2c(c1)C(=O)N([C@H](C)CO)C[C@@H](C)[C@H](CN(C)C(=O)Nc1ccc(C(F)(F)F)cc1)OCCCC[C@@H](C)O2
inactive: [1] | [2] | [3] | [4] | [5] | [6] | [7]

C[C@@H]1CN([C@@H](C)CO)C(=O)Cc2cc(NC(=O)Cc3cn(C)c4ccccc34)ccc2O[C@H]1CN(C)Cc1ccc(Oc2ccccc2)cc1
inactive: [1] | [2] | [3] | [4] | [5] | [6] | [7]

C[C@@H]1CCCCO[C@H](CN(C)Cc2ccc(C(F)(F)F)cc2)[C@H](C)CN([C@H](C)CO)C(=O)c2cc(NC(=O)c3ccccc3)ccc2O1
inactive: [1] | [2] | [3] | [4] | [5] | [6] | [7]

O=C(Nc1ccc(C(F)(F)F)cc1)Nc1ccc2c(c1)[C@H]1C[C@@H](CC(=O)N3CCc4ccccc4C3)O[C@@H](CO)[C@H]1O2
inactive: [1] | [2] | [3] | [4] | [5] | [6] | [7]

COc1ccccc1C#Cc1ccc2c(c1)O[C@@H](CN(C)Cc1cncnc1)[C@H](C)CN([C@H](C)CO)S2(=O)=O
inactive: [1] | [2] | [3] | [4] | [5] | [6] | [7]

C[C@H]1CCCCO[C@H](CN(C)Cc2ccc(C(F)(F)F)cc2)[C@@H](C)CN([C@@H](C)CO)C(=O)c2cc(NS(=O)(=O)c3cccs3)ccc2O1
inactive: [1] | [2] | [3] | [4] | [5] | [6] | [7]

C[C@@H](O)C#Cc1ccc2c(c1)O[C@H](CN(C)Cc1ccc(-c3ccccc3)cc1)[C@@H](C)CN([C@@H](C)CO)S2(=O)=O
inactive: [1] | [2] | [3] | [4] | [5] | [6] | [7]

C[C@H]1CN([C@@H](C)CO)S(=O)(=O)c2ccc(C#Cc3ccc(F)cc3)cc2O[C@@H]1CN(C)C(=O)NC1CCCCC1
inactive: [1] | [2] | [3] | [4] | [5] | [6] | [7] | [8]

C[C@@H]1CN([C@H](C)CO)C(=O)c2cc(NC(=O)Nc3ccc(C(F)(F)F)cc3)ccc2O[C@@H](C)CCCCO[C@H]1CN(C)S(=O)(=O)c1ccc(Cl)cc1
inactive: [1] | [2] | [3] | [4] | [5] | [6] | [7]

C[C@@H]1CCCCO[C@@H](CN(C)C(=O)Nc2ccc(C(F)(F)F)cc2)[C@H](C)CN([C@H](C)CO)C(=O)c2cc(NS(=O)(=O)c3ccc(F)cc3)ccc2O1
inactive: [1] | [2] | [3] | [4] | [5] | [6] | [7]

COc1cccc(C#Cc2ccc3c(c2)O[C@@H](CN(C)C(=O)c2ccccn2)[C@H](C)CN([C@@H](C)CO)S3(=O)=O)c1
inactive: [1] | [2] | [3] | [4] | [5] | [6] | [7]

CC(C)NC(=O)N(C)C[C@H]1OCCCC[C@@H](C)Oc2ccc(NC(=O)Nc3ccc(C(F)(F)F)cc3)cc2C(=O)N([C@@H](C)CO)C[C@H]1C
inactive: [1] | [2] | [3] | [4] | [5] | [6] | [7]

C[C@@H]1CCCCO[C@@H](CN(C)C(=O)Nc2ccc(C(F)(F)F)cc2)[C@H](C)CN([C@H](C)CO)C(=O)c2cc(NS(=O)(=O)c3ccc(Cl)cc3)ccc2O1
inactive: [1] | [2] | [3] | [4] | [5] | [6] | [7]

C[C@@H]1CN([C@H](C)CO)C(=O)c2cc(NC(=O)Nc3ccc(F)cc3)ccc2O[C@@H](C)CCCCO[C@H]1CN(C)C(=O)Nc1ccc(C(F)(F)F)cc1
inactive: [1] | [2] | [3] | [4] | [5] | [6] | [7]

C[C@H]1CCCCO[C@@H](CN(C)Cc2ccc3c(c2)OCO3)[C@@H](C)CN([C@@H](C)CO)C(=O)c2cc(NC(=O)Nc3ccc(F)cc3)ccc2O1
inactive: [1] | [2] | [3] | [4] | [5] | [6] | [7] | [8]

C[C@H]1CCCCO[C@H](CN(C)Cc2ccc(C(F)(F)F)cc2)[C@@H](C)CN([C@@H](C)CO)C(=O)c2cc(NS(=O)(=O)c3ccc(F)cc3)ccc2O1
inactive: [1] | [2] | [3] | [4] | [5] | [6] | [7]

C[C@@H]1CN([C@H](C)CO)C(=O)c2cc(NC(=O)Nc3ccccc3)ccc2O[C@@H](C)CCCCO[C@H]1CN(C)C(=O)Nc1ccc(C(F)(F)F)cc1
inactive: [1] | [2] | [3] | [4] | [5] | [6] | [7]

C[C@@H]1CCCCO[C@H](CN(C)Cc2ccccc2)[C@@H](C)CN([C@@H](C)CO)C(=O)c2cc(NC(=O)Nc3ccc(C(F)(F)F)cc3)ccc2O1
inactive: [1] | [2] | [3] | [4] | [5] | [6] | [7]

Cc1ccc(S(=O)(=O)Nc2ccc3c(c2)C(=O)N([C@H](C)CO)C[C@@H](C)[C@H](CN(C)C(=O)Nc2cccc4ccccc24)OCCCC[C@@H](C)O3)cc1
inactive: [1] | [2] | [3] | [4] | [5] | [6] | [7]

O=C(C[C@@H]1C[C@H]2c3cc(NC(=O)Nc4ccc(C(F)(F)F)cc4)ccc3O[C@H]2[C@H](CO)O1)NCc1ccc(Cl)cc1
inactive: [1] | [2] | [3] | [4] | [5] | [6] | [7] | [8]

C[C@@H]1CN([C@H](C)CO)S(=O)(=O)c2ccc(C#CC3CCCC3)cc2O[C@H]1CN(C)Cc1cccnc1
inactive: [1] | [2] | [3] | [4] | [5] | [6] | [7]

CS(=O)(=O)N1CC(=O)N2[C@H](CO)[C@H](c3ccc(C#CCC4CCCC4)cc3)[C@H]2C1
inactive: [1] | [2] | [3] | [4] | [5] | [6] | [8]

C[C@H](O)C#Cc1ccc2c(c1)O[C@@H](CN(C)Cc1ccc(-c3ccccc3)cc1)[C@H](C)CN([C@H](C)CO)S2(=O)=O
inactive: [1] | [2] | [3] | [4] | [5] | [7]

C[C@H](CO)N1C[C@H](C)[C@H](CN(C)CC2CCCCC2)Oc2ccc(NS(=O)(=O)c3ccc(Cl)cc3)cc2CC1=O
inactive: [1] | [2] | [3] | [4] | [5] | [6] | [7] | [8]

O=C(Cc1ccccc1)N1CC[C@H]2[C@H](CO)Nc3ccc(C4=CCCCC4)cc3[C@H]21
inactive: [1] | [2] | [3] | [4] | [5] | [6] | [7] | [8]

COc1ccccc1-c1ccc2c(c1)[C@@H]1[C@@H](CCN1S(=O)(=O)c1ccccc1F)[C@H](CO)N2
inactive: [1] | [2] | [3] | [4] | [5] | [6] | [7] | [8]

C[C@@H]1CCCCO[C@H](CN(C)Cc2ccc(C(=O)Nc3ccccc3N)cc2)[C@@H](C)CN([C@@H](C)CO)C(=O)c2cc(NS(=O)(=O)c3ccc(Cl)cc3)ccc2O1
inactive: [1] | [2] | [3] | [4] | [5] | [7]
